Experimental data published in PubChem BioAssay (EPA / NIEHS).
Results filed as inconclusive are left out. Activity calls are given as the source filed them. Rule for the calls: active = hit-call score of the fitted dose curve at least 0.9, where 1 is the maximum; inconclusive = response in the unintended direction; inactive = score below 0.9.

Target: rat Peripheral-type Benzodiazepine Receptor (PBR), Tspo (gene 24230) (UniProt P16257)
Experiment: NVS_MP_rPBR: NovaScreen (NVS) Membrane Protein Assay for rat Peripheral-type Benzodiazepine Receptor (PBR) (AID 2283335)
Experimental: NVS_MP_rPBR is a biochemical, single-readout assay that uses extracted gene-proteins from Rat kidney membranes in a tissue-based cell-free assay. Measurements were taken 1 hour after chemical dosing in a 48-well plate.NVS_MP_rPBR is one of one assay component(s) measured or calculated from the NVS_MP_rPBR assay. It is designed to make measurements of radioligand binding, a form of binding reporter, as detected with scintillation counting signals by Filter-based radiodetection technology.Data from the assay component NVS_MP_rPBR was analyzed into 1 assay endpoint. This assay endpoint, NVS_MP_rPBR, was analyzed in the positive analysis fitting direction relative to DMSO as the negative control and baseline of activity. Using a type of binding reporter, loss-of-signal activity can be used to understand changes in the binding as they relate to the gene Tspo. Furthermore, this assay endpoint can be referred to as a primary readout, because the performed assay has only produced 1 assay endpoint. To generalize the intended target to other relatable targets, this assay endpoint is annotated to the transporter intended target family, where the subfamily is cholesterol transporter.
Binding assays used specific radioligands (tritiated, iodinated) with non-radioactive competitive displacement ligands in agonist or antagonist protocols (as indicated) and various reference compounds and inhibitors to titrate specific binding to receptors and transporters. Most enzyme assays (CYPs, kinases, phosphatases, proteases, HDACs) used recombinant protein and specific substrates (fluorescence mostly, some colorimetric and radioactive) and inhibitors, followed by a biochemical separation of substrate and product. All assays for the biochemical HTS were initially run in duplicate at a single concentration (10 uM for CYP450 assays and 25 uM for all others). […] Each assay was run with positive and negative controls, and concurrent controls on every plate. The follow-up (secondary) screen tested active chemical-pairs in concentration series, as well as a few additional assays not tested in the primary screen, some selected negative inactives, and several cases re-run in the concentration series for confirmatory purposes.

rat Peripheral-type Benzodiazepine Receptor (PBR), Tspo (gene 24230), sequence (P16257 whole entry, looked up): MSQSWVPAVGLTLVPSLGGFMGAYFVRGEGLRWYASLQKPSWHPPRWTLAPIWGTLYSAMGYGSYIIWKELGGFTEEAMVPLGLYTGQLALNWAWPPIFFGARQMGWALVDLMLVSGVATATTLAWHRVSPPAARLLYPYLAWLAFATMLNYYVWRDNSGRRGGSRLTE

SMILES	outcome	AC50
CCCCCCCC/C=C\CCCCCCCC(=O)N(C)CC(=O)O	inactive	
CCCCCCCCCCCCCC[P+](CCCC)(CCCC)CCCC		12.2 µM (active)
CCN=C1C=CC(=C(c2ccc(N(CC)CC)cc2)c2ccc(N(CC)CC)cc2)c2ccccc21		0.185 µM (active)
Cc1ccc(S(=O)(=O)C(I)I)cc1		7.18 µM (active)
CCc1cc(Cc2cc(CC)c(N)c(CC)c2)cc(CC)c1N		6.66 µM (active)
CCN(CC)c1ccc(C=O)c(O)c1	inactive	
O=C(c1ccccc1)c1ccc(O)cc1O	inactive	
O=C1c2c(O)ccc(Nc3ccc(CCO)cc3)c2C(=O)c2c([N+](=O)[O-])ccc(O)c21		2.38 µM (active)
O=C(c1ccccc1)c1ccc(Cl)cc1		12.6 µM (active)
CC(C)Nc1ccc(NC(C)C)c2c1C(=O)c1ccccc1C2=O		0.666 µM (active)
CCN(CC)c1ccc(C=O)cc1	inactive	
CCN=c1cc2oc3cc(NCC)c(C)cc3c(-c3ccccc3C(=O)OCC)c-2cc1C		5.08 µM (active)
